The numbers were not newly measured in PubChem BioAssay AID977611, which cites them from elsewhere.

Hit rate of the full screen: of about 3,900 compounds, about 3,900 (100%) were called active. Cut-off not given; nearly all actives show Kd up to about 4200 µM. So high a share suggests a set chosen from earlier hits. The list shows a part of the results. Starred links: 1 amine or outer side, 2 acyl side, 3 side chain; linkers in the order of their positions; H or OH if unused. *1 amine or outer side, *2 acyl side, *3 side chain or, on linkers, in order; H or OH if unused. Where a SMILES comes first, the peptide text is derived from it. Non-standard residues stand in square brackets, D forms with d. Square brackets hold non-standard residues; d marks the D form. Residues, ends and D or L forms follow the SMILES beside them. Peptide text beside a SMILES is read from it. [ ]: non-standard residue; d: D form. ξ: configuration not given here. X1 = O=C([C@H](Cc1ccc(O[P+](O)(O)O)cc1)N[*:1])[*:2]; Thr(P(OH)3+) = C[C@@H](O[P+](O)(O)O)[C@H](N)C(=O)O; Orn(CH(NH2)2) = NC(N)NCCC[C@H](N)C(=O)O; ξE = NC(CCC(=O)O)C(=O)O

This data set can be described thus: PubChem AID 977611. The note with it: PDB protein-ligand complexes, literature Kd.

As usually defined, the Kd is the free concentration of one partner at which half of the binding sites on the other are occupied at equilibrium, for simple one-to-one binding. Regarding `O=C1C=C(O)C=CC1S(=O)(=O)n1cc2ccc(O)cc2c1` (stereo unspecified), the dissociation constant Kd (PDB entry 4mpe) was 426 nM (active).

As to `C/C(O)=[N+](/O)CCC[C@@H]1NC(=O)CNC(=O)CNC(=O)CNC(=O)C(CCCN(O)C(C)O)NC(=O)[C@H](CCCN(O)C(C)O)NC1=O.[Fe]` (stereo partly specified), the Kd (protein: Iron-compound ABC transporter, iron compound-binding protein, PDB entry 4hmq) is 5.8 nM (active).

For the compound H-APTLPKLPSLS-OH, the dissociation constant (Kd) (protein: Ankyrin Repeat Domains of Human ANKRA2, PDB entry 3v2o) is 4900 nM (active).

Turning to H-LLPTLPKLPSL-OH, the Kd (protein: Ankyrin Repeat Domains of Human ANKRA2, PDB entry 3v2x) is 4500 nM (active).

On to `C[C@@H](O)[C@H](N)C(=O)N[C@@H](CCCNC(N)N)C(=O)N[C@@H](CO)C(=O)N[C@@H](CCCCN)C(=O)N[C@@H](Cc1ccccc1)C(=O)N[C@@H](Cc1ccccc1)C(=O)N[C@@H](CC(N)=O)C(=O)O` (H-T[Orn(CH(NH2)2)]SKFFN-OH), for which, where the note is “protein: C-terminal domain of the Saccharomyces cerevisiae MUTL alpha (MLH1/PMS1) heterodimer, PDB entry 4fmo”, the Kd is 2940 nM (active).

On to `CC(=O)N[C@H](C(=O)N[C@@H](CCCNC(N)N)C(=O)N[C@@H](CO)C(=O)N[C@@H](CCCCN)C(=O)N[C@@H](Cc1ccc(O)cc1)C(=O)N[C@@H](Cc1ccccc1)C(=O)N[C@@H](CCCCN)C(=O)O)C(C)C` (Ac-V[Orn(CH(NH2)2)]SKYFK-OH), for which the Kd (protein: C-terminal domain of the Saccharomyces cerevisiae MUTL alpha (MLH1/PMS1) heterodimer, PDB entry 4fmn) was 750 nM (active).

For `CC(=O)N[C@@H](Cc1cnc[nH]1)C(=O)N[C@@H](CO)C(=O)N[C@@H](CCCCN)C(=O)N[C@@H](Cc1ccc(O)cc1)C(=O)N1CCC[C@H]1C(=O)N[C@@H](CC(C)C)C(=O)N1CCC[C@H]1C(=O)N1CCC[C@H]1C(=O)N[C@@H](CC(C)C)C(=O)N1CCC[C@H]1C(=O)N[C@@H](CO)C(=O)N[C@@H](CC(C)C)C(N)=O` (Ac-HSKYPLPPLPSL-NH2), the Kd (protein: Tyrosine-protein kinase HCK, PDB entry 2oi3) was 230 nM (active).

H-DADTLLHFATESTPD-OH: for the setting “protein: Beta-catenin-interacting protein 1, PDB entry 1t08”, the dissociation constant (Kd) is 3100 nM (active).

Turning to `CC(C)C[C@H](NC(=O)[C@H](C)NC(=O)[C@H](CCC(=O)O)NC(=O)[C@H](CC(=O)O)NC(=O)[C@H](Cc1ccc(O)cc1)NC(=O)[C@H](CO)NC(=O)[C@@H]1CCCN1C(=O)[C@H](CC(C)C)NC(=O)CNC(=O)[C@@H](N)[C@@H](C)O)C(=O)N[C@@H](Cc1cnc[nH]1)C(=O)O` (H-TGLPSYDEALH-OH), the Kd (protein: E3 ubiquitin-protein ligase NEDD4, PDB entry 2ez5) was 3000 nM (active).

On to H-HPVGDADYFEY-OH, for which the Kd by setting is: (protein: LA class I histocompatibility antigen, B-35 alpha chain HLA-B 35:01, PDB entry 4pr5) 2200 nM (active); (protein: MHC class I antigen HLA-B 35:08, PDB entry 4prd) 25400 nM (active); (protein: MHC class I antigen-Beta-2-microglobulin, PDB entry 4prh) 25400 nM (active).

Consider H-ANPHGAARAEVY-OH, for which, under “protein: WD repeat-containing protein 5, WDR5, PDB entry 4erz”, the Kd was 88 nM (active).

In the case of H-EPPLNPHGSARAEVHA-OH, the dissociation constant Kd (protein: WD repeat-containing protein 5, WDR5, PDB entry 4esg) is 2760 nM (active).

Consider H-HPVGEADYFEY-OH, for which, for the setting “protein: MHC class I antigen-Beta-2-microglobulin, PDB entry 4pri”, the Kd is 93200 nM (active).

Consider `CC(C)C[C@H](NC(=O)[C@H](CC(=O)O)NC(=O)[C@H](Cc1ccc(O)cc1)NC(=O)[C@H](CC(C)C)NC(=O)[C@H](CCC(=O)O)NC(=O)[C@H](Cc1cnc[nH]1)NC(=O)[C@H](CC(C)C)NC(=O)[C@@H](NC(=O)[C@@H]1CCCN1C(=O)[C@@H]1CCCN1)[C@@H](C)O)C(=O)O` (H-PPTLHELYDL-OH), for which, under “protein: Retinoblastoma-associated protein, PDB entry 2r7g”, the equilibrium dissociation constant (Kd) is 900 nM (active).

For the compound H-HPVAEADYFEY-OH, the dissociation constant Kd by setting is: (protein: HLA class I histocompatibility antigen, B-35 alpha chain, PDB entry 4prn) 2200 nM (active); (protein: MHC class I antigen HLA-B 35:08, PDB entry 4prb) 132000 nM (active).

In the case of H-TLVSMPPLPGLDLAGS-OH, under “protein: Ankyrin Repeat Domains of Human DNA-binding protein RFXANK, PDB entry 3v30”, the Kd is 184000 nM (active).

With H-HPVGQADYFEY-OH, the Kd is, setting by setting: (protein: LA class I histocompatibility antigen, B-35 alpha chain HLA-B 35:011, PDB entry 4pra) 2200 nM (active); (protein: MHC class I antigen HLA-B 35:08, PDB entry 4pre) 181000 nM (active); (protein: MHC class I antigen-Beta-2-microglobulin, PDB entry 4prp) 2200 nM (active).

Turning to `CC[C@H](C)[C@H](NC(=O)[C@H](Cc1ccc(O)cc1)NC(=O)[C@@H](N)C(C)C)C(=O)N[C@@H](Cc1cnc[nH]1)C(=O)N1CCC[C@H]1C(=O)N[C@@H](Cc1ccccc1)C(=O)O`, the dissociation constant Kd (protein: Aminopeptidase N, PDB entry 4fys) was 15000 nM (active).

On to `COc1cc(NC(=O)C[C@@]2(C)C[C@H](c3cccc(Cl)c3)[C@@H](c3ccc(Cl)c(F)c3)N([C@H](CS(=O)(=O)C(C)(C)C)C3CC3)C2=O)ccc1C(=O)O`, for which the equilibrium dissociation constant (Kd) (protein: E3 ubiquitin-protein ligase Mdm2, PDB entry 4wt2) was 0.038 nM (active).

With `CC(C)C[C@H](NC(=O)[C@H](CC(C)C)NC(=O)[C@H](CCCNC(N)N)NC(=O)[C@@H](N)CC(N)=O)C(=O)N[C@@H](CC(C)C)C(=O)N[C@H](C(=O)NCC(=O)O)[C@@H](C)O`, the equilibrium dissociation constant (Kd) (protein: Chaperone protein DnaK, PDB entry 4ezw) was 1000 nM (active).

For the compound `CSCC[C@H](NC(=O)[C@H](CC(C)C)NC(=O)[C@H](CCCNC(N)N)NC(=O)[C@@H](N)CC(N)=O)C(=O)N[C@@H](CC(C)C)C(=O)N[C@H](C(=O)NCC(=O)O)[C@@H](C)O` (H-N[Orn(CH(NH2)2)]LMLTG-OH), the dissociation constant (Kd) (protein: Chaperone protein DnaK, PDB entry 4ezx) was 1600 nM (active).

Take `COc1cc(OC)c2c(=O)[nH]c(-c3cc(C)c(O)c(C)c3)nc2c1`: the Kd was 251 nM (active) (protein: Bromodomain-containing protein 2, PDB entry 4mr5) and 1140 nM (active) (protein: Bromodomain-containing protein 4, PDB entry 4mr3).

In the case of `COc1ccc(Nc2nc3cc(C(=O)O)ccc3n2Cc2ccccc2C(F)(F)F)cc1F`, the dissociation constant (Kd) (protein: KINESIN-LIKE PROTEIN KIF11, PDB entry 3zcw) was 650 nM (active).

As to `C[C@@H](O)[C@H](NC(=O)[C@H](CC(N)=O)NC(=O)[C@@H](N)CCCNC(N)N)C(=O)N[C@@H](CC(N)=O)C(=O)N[C@@H](CCC(=O)O)C(=O)N[C@@H](Cc1ccc(O[P+](O)(O)O)cc1)C(=O)N[C@H](C(=O)N[C@@H](CCC(=O)O)C(=O)NCC(=O)N1CCC[C@H]1C(=O)O)[C@@H](C)O[P+](O)(O)O` (H-[Orn(CH(NH2)2)]NTNE[X1][Thr(P(OH)3+)]EGP-OH), the Kd (protein: E3 ubiquitin-protein ligase CBL c-Cbl TKB domain, PDB entry 3ob1) was 3830 nM (active).

As for `C[C@@H](O)[C@H](N)C(=O)N[C@@H](CC(N)=O)C(=O)N[C@@H](CCC(=O)O)C(=O)N[C@@H](Cc1ccc(O[P+](O)(O)O)cc1)C(=O)N[C@H](C(=O)N[C@@H](CCC(=O)O)C(=O)NCC(=O)N1CCC[C@H]1C(=O)N[C@H](C(=O)O)[C@@H](C)O)[C@@H](C)O` (H-TNE[X1]TEGPT-OH), the dissociation constant (Kd) (protein: E3 ubiquitin-protein ligase CBL, PDB entry 3bum) is 320 nM (active).

As to `CC(C)C[C@H](NC(=O)[C@H](CC(N)=O)NC(=O)[C@@H](N)CCCNC(N)N)C(=O)N[C@@H](Cc1ccccc1)C(=O)NCC(=O)N1CCC[C@H]1C(=O)O` (H-[Orn(CH(NH2)2)]NLFGP-OH), the Kd (protein: phospho-CDK2/cyclin A, PDB entry 1h27) is 2500 nM (active).

Take `CC(C)C[C@H](NC(=O)[C@@H](N)CC(=O)O)C(=O)N[C@@H](Cc1ccc(O)cc1)C(=O)NCC(=O)O` (H-DLYG-OH): the Kd (protein: E3 ubiquitin-protein ligase RNF31 HOIP PUB Domain, PDB entry 4p0a) is 30300 nM (active).

Turning to `CC(C)C[C@H](NC(=O)[C@H](CS)NC(=O)[C@H](CCC(=O)O)NC(=O)[C@H](Cc1ccc(O)cc1)NC(=O)CNC(=O)[C@H](Cc1ccc(O)cc1)NC(=O)C(CCC(=O)O)NC(=O)[C@H](CCC(=O)O)NC(=O)[C@@H](N)CC(=O)O)C(=O)N[C@@H](CC(=O)O)C(=O)O` (stereo partly specified) (H-DE[ξE]YGYECLD-OH), the Kd (protein: AP-2 complex subunit mu-1, PDB entry 2pr9) is 42.2 nM (active).

On to `CCc1cn([C@@H]2O[C@H](CO)[C@@H](O)[C@H]2O)c2ncnc(N)c12`, for which the equilibrium dissociation constant (Kd) (protein: Adenosine kinase ADK, PDB entry 4pvv) was 330 nM (active).

Regarding `CC(C)=CCNc1ncnc2c1ncn2[C@@H]1O[C@H](CO[P+](O)(O)O)[C@@H](O)[C@H]1O`, the Kd (protein: 2'-deoxynucleoside 5'-phosphate N-hydrolase 1, DNPH1 (RCL), PDB entry 4kxm) is 2600 nM (active).
